Compound activity as filed in PubChem BioAssay.
D1 agonist: agonists of human D1 dopamine receptor. activation, % at 2 µM. HEK293 T-REx D1 cells, calcium flux, agonist mode. 360,000 tested, 1% active. P21728; note: 0% is about no effect
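Tetracycline-induced HEK293 TREx D1 cells, force-coupled to calcium signalling, were dye-loaded with a no-wash calcium kit. Compound was pin-added after a 10 s baseline. Fluorescence was read kinetically at 1 cycle/s for 180 s, with calcium rises flagged as agonism.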
TRHR ag: activates the human TRH receptor. 360,000 tested, 0.18% active. P34981. TRHR cells, calcium flux fluo-8, FDSS agonist mode. activation, % at 2 µM; note: 0% is about no effect
Target sequence (P34981 whole entry, looked up): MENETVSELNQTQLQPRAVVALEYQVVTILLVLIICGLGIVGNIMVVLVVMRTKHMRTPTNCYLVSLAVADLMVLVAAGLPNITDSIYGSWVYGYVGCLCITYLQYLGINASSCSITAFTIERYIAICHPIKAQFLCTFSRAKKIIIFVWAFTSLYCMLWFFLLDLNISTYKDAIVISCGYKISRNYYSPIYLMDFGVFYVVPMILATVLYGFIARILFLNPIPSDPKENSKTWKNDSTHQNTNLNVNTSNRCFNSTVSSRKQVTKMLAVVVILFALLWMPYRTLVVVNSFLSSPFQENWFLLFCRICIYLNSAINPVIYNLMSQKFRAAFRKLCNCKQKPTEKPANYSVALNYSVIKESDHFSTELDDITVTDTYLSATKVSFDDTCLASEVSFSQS
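Steps: seed TRHR cells overnight; add fluo-8 no-wash Ca dye, RT 30 min–1.5 h; record 10 s baseline; pin-transfer compounds; monitor fluorescence 1 cycle/s for the agonist window. Calcium increases flag candidate agonists.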
D1 antag: blocks dopamine activation of the human D1 receptor | HEK293 TREx D1 cells, calcium flux, dopamine EC80; stronger effect = lower value | activity change, negative = inhibition, % at 10 µM | P21728 | 360,000 tested, 3.2% active | AID 504652; in the data active = activity change below about -30%; note: % is set by controls: 0 for no effect and ±100 for the full control effect
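HEK293 T-REx cells expressing inducible, force-coupled D1 receptor; no-wash Ca dye, 30–90 min RT. Cmpd → 180 s read at 1 Hz → EC80 DA → 180 s read.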
D1 potentiator: enhances dopamine response at the human D1 receptor; potentiation, % at 10 µM; P21728; HEK293 TREx D1 cells, calcium flux, dopamine EC20 potentiation; 360,000 tested, 0.036% active; in the data active = potentiation above about 30%; note: 0% is about no effect
TRHR enhancer: allosterically enhances the human TRH receptor. 360,000 tested, 0.66% active. TRHR cells, fluo-8 calcium fluorescence, EC20 TRH enhancement. enhancement, % at 2 µM. P34981; in the data active = enhancement above about 30%; note: 0% is about no effect
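Enhancer read-out: after compound pinning and an initial kinetic agonist-mode read, an EC20 of TRH (10 nM final) was injected and fluo-8 calcium signal (Ex 480/Em 530) followed at 1 s/cycle for 100 cycles in TRHR-expressing cells.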
* hit, by the source's call; ! = repeats disagree. Only some compounds are listed: those with a hit (about 4.7% of all), similar ones and a draw of the others. Cut-off read from the data, not from the text of the source, unless noted: active = activation above about 30%; inactive = the rest.

SMILES	D1 agonist	TRHR ag	D1 antag	D1 potentiator	TRHR enhancer
COc1ccc(N(Cc2cccs2)C(=O)c2ccc(OCC(C)C)cc2)cc1	34.1*	-0.3	2.7	2.8	19.1
O=C(Nc1ccc(Br)cc1)c1ccc(Cl)c(S(=O)(=O)N2CCCCCC2)c1	3.7	1.7	-18.9	1.2	-9.4
Cc1cc(C)cc(N2CCn3c2nc2c3c(=O)n(Cc3c(F)cccc3Cl)c(=O)n2C)c1	0.3	0.3	-30.7*	0.1	8.4
NC(=O)N/N=C/c1ccc(-c2ccc([N+](=O)[O-])cc2)o1	19.9	-0.7	-3.6	-6.7	6.3
N#CN1CCC(NC(=O)c2cccc(F)c2)CC1	2.4	1.5	7.7	-2.6	-9.6
CN(N)c1nc(C(F)(F)F)nc2ccccc12	-1.0	-0.5	-3.0	3.0	-0.2
CCOC(=O)c1cccc(N/C=C/C(=O)c2ccc(OC)c(OC)c2)c1	2.0	-1.9	2.3	-7.0	6.5
COc1cccc(NC(=O)CN(Cc2ccccc2)S(=O)(=O)c2ccc3nc(C)sc3c2)c1	21.0	-0.8	-44.6*	-7.1	7.2
CCOC(=O)c1cc(S(=O)(=O)NCc2ccc(OC)cc2)[nH]n1	1.7	0.3	5.9	0.1	-6.7
Cc1cnc(NS(=O)(=O)c2ccc(Cl)cc2)c(Br)c1	0.9	-0.8	-38.5*	-1.1	2.8
COc1cc2oc(=O)c(CC(=O)N3CCCCC3)c(C)c2cc1OC	2.6	0.6	-8.0	0.8	6.0
CCOc1ccccc1-n1nnnc1SCc1nc2ccccc2s1	12.7	0.1	-31.3*	-2.5	-10.9
CCOc1ccc(S(=O)(=O)N2CCC(C(=O)OCc3cccc(OC)c3OC)CC2)cc1	22.4	3.1	-0.1	-3.6	-5.2
O=C(CCNC(=O)Cn1ccc2ccccc2c1=O)NCCCN1CCN(c2ccccc2F)CC1	2.3	-0.5	-67.9*	-15.8	-3.1
COc1cc(NC(=O)c2oc3c(c2C)-c2nn(Cc4cccc(Cl)c4)cc2CC3)cc(OC)c1	0.5	-0.1	-30.7*	-2.2	-1.4
O=C(NCCOCCn1c(=O)oc2ccccc21)Nc1cccc(Cl)c1	2.1	-1.4	-11.0	2.1	15.4
c1cncc(-c2nnc(SCc3nc4ccccc4[nH]3)o2)c1	1.8	0.2	-3.7	-6.2	1.7
O=C(CN1C(=O)c2cccc3cccc1c23)N1CCN(Cc2ccc3c(c2)OCO3)CC1	-1.1	-1.1	-9.2	14.7	14.2
C=CCOC(=O)C(=O)/C=C/c1c(C)n(C)n(-c2ccccc2)c1=O	-4.3	0.4	-40.3*	1.4	-2.7
Cn1c(=O)oc2cc(S(=O)(=O)NCCN3CCN(c4ccccc4F)CC3)ccc21	2.4	-0.7	-75.2*	-10.3	-10.4
CC(C)NC(=O)CSc1nnc(-c2ccco2)n1N	-2.3	0.4	-66.8*	-7.5	-8.1
CCCCN(C)CC(O)Cn1cc(/C=C/C(=O)c2cccs2)c2ccccc21 (centres undefined)	67.2*	6.1	-19.6	-7.6	-8.9
COc1ccccc1N1CCN(Cc2cccc(OC)c2OC)CC1	7.6	-0.2	-41.8*	-7.6	-0.7
CN1CCN(C(=O)C2=C[C@@H](c3ccccc3)C[C@@H](OCCCCO)O2)CC1	-1.6	-0.1	-3.2	-3.6	-0.6
COc1cc(OC)c(CNC2CCCCCC2)cc1Br	61.9*	-0.5	-11.0	-12.4	27.1
SMILES	D1 agonist	TRHR ag	D1 antag	D1 potentiator	TRHR enhancer
COc1cc2c(cc1OC)C1O[C@](CCCCN3C(=O)c4ccccc4C3=O)(C2)Oc2c1c(=O)oc1ccccc21	0.4	0.5	-4.9	-1.0	21.7
CCc1sc(C(=O)NCCCn2ccnc2)cc1Br	1.9	-1.6	6.3	-10.8	30.7*
COc1ccc(-c2noc(-c3ccc(N4CCC(C)CC4)c([N+](=O)[O-])c3)n2)cc1OC	20.3	0.9	-42.0*	-4.7	-5.8
CCc1ccc(-c2cc(C(=O)N/N=C/c3ccco3)[nH]n2)cc1	26.5	-0.2	-67.3*	3.2	-0.1
Cc1ccc(-c2csc3nnc(SCC(=O)N4CCN(Cc5ccccc5)CC4)n23)cc1	0.9	0.2	14.9	-2.6	-0.5
O=C(CSc1n[nH]c(-c2ccccc2)n1)NCCc1ccccc1	-0.5	0.1	8.4	-1.0	4.6
CCCn1c(Oc2ccccc2)nc2c1c(=O)n(C)c(=O)n2C	-0.8	-0.5	-39.2*	-3.7	7.5
Cc1ccccc1N1C(=O)c2cccc([N+](=O)[O-])c2C1=O	0.3	-0.4	-2.7	1.5	0.7
Cc1ccc([N+](=O)[O-])cc1N	7.3	-0.6	5.2	-3.9	-3.5
COc1ccc(C(=O)N2CCCC(Nc3ccc(F)c(F)c3)C2)c(OC)n1 (centres undefined)	-0.6	-0.7	-35.0*	4.4	-1.2
Cn1nnnc1SCCCNCc1cc(Br)ccc1OCc1ccccc1	39.4*	0.3	-24.9	-1.4	-0.6
CCC(C)c1ccccc1OCC(=O)Nc1ccc(S(=O)(=O)Nc2cc(C)on2)cc1 (centres undefined)	-0.4	-1.5	-0.3	1.9	6.6
NS(=O)(=O)c1ccc(CCNC(=O)CNCCc2ccccc2)cc1	1.1	-0.7	16.5	-6.0	-3.5
Cc1ccc(-c2nc(SCC(=O)N3CCc4ccccc43)c3c(=O)n(C)c(=O)n(C)c3n2)cc1	2.0	0.7	5.4	-1.2	6.9
COc1cccc(NC(=O)C2CCC(CNS(=O)(=O)c3ccc4c(c3)CCCC(=O)N4)CC2)c1 (centres undefined)	4.2	0.1	-18.3	-3.0	1.6
O=C(Cc1ccc(F)cc1)NC1CCSC1=O (centres undefined)	3.4	0.0	-33.1*	-1.5	-1.0
COc1ccc(/C=N/NC(=O)c2ccccc2O)cc1CN1CCOCC1	0.7	0.4	-33.3*	-14.1	2.1
COc1ccc(C)cc1NC(=O)Cn1c(=O)cc(C)c2c(C)nn(C)c21	17.4	0.1	-30.8*	0.3	-5.3
Cc1ccc2sc(N(CCCN(C)C)C(=O)CCS(=O)(=O)c3ccccc3)nc2c1C	64.1*	2.9	-16.6	-6.9	-2.2
Cc1ccccc1-n1c2nc(=O)n(C)c(=O)c-2cc2ccccc21	1.0	0.3	-8.6	-8.1	-2.5
c1ccc(NC2=NCCN2CCCC2CCCCC2)cc1	32.9*	1.4	-5.3	-3.1	-2.5
